# This is one part of a sample in which the strongest signals are shown more often than they occur.
# B1: Pwp5 ND (Candida glabrata) (protein)
# chain: MGSSHHHHHHSSGLVPRGSHMASANPVPLTNVCYFPEEYPRQAGFRAITAGLASTILQGSVDELLNYSGLSSLTTQQTTTTTPNFQLPTLPLPTNVYGLTVVPLYLLVQLQGYFVPPVSGQYTFSLENTNDAAIIFFGNPSAFPCGDLSAWPQASADDITVTDGTFPSRTLFLKAGVAYPMRISYYNSLGSGNLAVSFTDPGGTKRTNWNGYIWRYNSCSTCTYT
# Tests used:
# Assay in all cases: glycan array binding signal (z-score within array); higher = stronger binding
# Details in all cases: glycan notation: IUPAC condensed, linker removed
# [1] = biological target: Fuc(a1-2)Gal(b1-3)GalNAc(b1-4)[Neu5Ac(a2-3)]Gal(b1-4)Glc
# In short: (§1)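 Glycan array data came from 3228 arrays in the Consortium for Functional Glycomics database, and only arrays with an available protein sequence were kept. Glycan names were put into IUPAC-condensed notation, and columns mapping to the same glycan were averaged. The binding signal is a within-array Z-score, averaged across arrays of one protein sequence run at different concentrations or buffers and across linkers. A negative Z-score can be read as non-binding.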
# [2] = biological target: Fuc(a1-2)Gal(b1-3)GlcNAc6S
# In short: as §1
# [3] = biological target: Fuc(a1-2)Gal(b1-3)[Fuc(a1-4)]GlcNAc
# In short: as §1
# [4] = biological target: Fuc(a1-2)Gal(b1-4)GlcNAc(b1-2)[Fuc(a1-2)Gal(b1-4)GlcNAc(b1-4)]Man(a1-3)[Fuc(a1-2)Gal(b1-4)GlcNAc(b1-2)Man(a1-6)]Man(b1-4)GlcNAc(b1-4)GlcNAc
# In short: as §1
# [5] = biological target: Fuc(a1-2)Gal(b1-4)GlcNAc(b1-6)GalNAc
# In short: as §1
# [6] = biological target: Fuc(a1-2)Gal6S(b1-4)Glc6S
# In short: as §1
# [7] = biological target: Fuc(a1-2)[Gal(a1-3)]Gal(b1-4)GlcNAc(b1-2)Man(a1-3)[Fuc(a1-2)[Gal(a1-3)]Gal(b1-4)GlcNAc(b1-2)Man(a1-6)]Man(b1-4)GlcNAc(b1-4)[Fuc(a1-6)]GlcNAc
# In short: as §1
# [8] = biological target: Fuc(a1-2)[Gal(a1-3)]Gal(b1-4)GlcNAc(b1-3)[Fuc(a1-2)[Gal(a1-3)]Gal(b1-4)GlcNAc(b1-6)]GalNAc
# In short: as §1
# [9] = biological target: Fuc(a1-2)[Gal(a1-3)]Gal(b1-4)GlcNAc(b1-6)GalNAc
# In short: as §1
# [10] = biological target: Fuc(a1-2)[Gal(a1-3)]Gal(b1-4)[Fuc(a1-3)]Glc
# In short: as §1
# [11] = biological target: Fuc(a1-2)[GalNAc(a1-3)]Gal(b1-3)GlcNAc(b1-3)GalNAc
# In short: as §1
# [12] = biological target: Fuc(a1-2)[GalNAc(a1-3)]Gal(b1-4)[Fuc(a1-3)]GlcNAc
# In short: as §1
# [13] = biological target: Fuc(a1-2)[GalNAc(a1-3)]Gal(b1-4)[Fuc(a1-3)]GlcNAc(b1-3)GalNAc
# In short: as §1
# [14] = biological target: Fuc(a1-3)[Gal(b1-4)]Glc6S
# In short: as §1
# [15] = biological target: Fuc(a1-3)[Gal(b1-4)]GlcNAc(b1-2)Man(a1-3)[Fuc(a1-3)[Gal(b1-4)]GlcNAc(b1-2)Man(a1-6)]Man(b1-4)GlcNAc(b1-4)GlcNAc
# In short: as §1
# Gal(a1-3)Gal = biological target: Gal(a1-3)Gal
# In short: as §1
# [16] = biological target: Gal(a1-3)Gal(b1-3)GlcNAc(b1-6)GalNAc
# In short: as §1
# Gal(b1-3)GalNAc = biological target: Gal(b1-3)GalNAc
# In short: as §1
# [17] = biological target: Gal(b1-3)GalNAc(b1-3)Gal(a1-4)Gal(b1-4)Glc
# In short: as §1
# [18] = biological target: Gal(b1-3)GalNAc(b1-4)[Neu5Ac(a2-3)]Gal(b1-4)Glc
# In short: as §1
# [19] = biological target: Gal(b1-3)GlcNAc(a1-3)Gal(b1-4)GlcNAc
# In short: as §1
# [20] = biological target: Gal(b1-3)GlcNAc(b1-3)Gal(b1-4)Glc
# In short: as §1
# [21] = biological target: Gal(b1-3)GlcNAc(b1-3)Gal(b1-4)GlcNAc(b1-6)[Gal(b1-3)GlcNAc(b1-3)]Gal(b1-4)Glc
# In short: as §1
# [22] = biological target: Gal(b1-3)GlcNAc(b1-3)GalNAc
# In short: as §1
# [23] = biological target: Gal(b1-3)[Fuc(a1-4)]GlcNAc(b1-3)Gal(b1-4)[Fuc(a1-3)]GlcNAc
# In short: as §1
# Gal(b1-4)Glc = biological target: Gal(b1-4)Glc
# In short: as §1
# [24] = biological target: Gal(b1-4)GlcNAc(b1-2)Man(a1-3)[Gal(b1-4)GlcNAc(b1-2)Man(a1-6)]Man(b1-4)GlcNAc(b1-4)GlcNAc
# In short: as §1
# [25] = biological target: Gal(b1-4)GlcNAc(b1-2)Man(a1-3)[Gal(b1-4)GlcNAc(b1-2)Man(a1-6)][Gal(b1-4)GlcNAc(b1-4)]Man(b1-4)GlcNAc(b1-4)[Fuc(a1-6)]GlcNAc
# In short: as §1
# [26] = biological target: Gal(b1-4)GlcNAc(b1-2)Man(a1-6)Man(b1-4)GlcNAc(b1-4)GlcNAc
# In short: as §1
binder,measurement,setting,value
B1,glycan array binding signal (z-score),[1],-0.235
same,glycan array binding signal (z-score),[2],-0.214
same,glycan array binding signal (z-score),[3],0.311
same,glycan array binding signal (z-score),[4],2.82
same,glycan array binding signal (z-score),[5],3.91
same,glycan array binding signal (z-score),[6],2.41
same,glycan array binding signal (z-score),[7],0.284
same,glycan array binding signal (z-score),[8],-0.58
same,glycan array binding signal (z-score),[9],0.176
same,glycan array binding signal (z-score),[10],-0.527
same,glycan array binding signal (z-score),[11],0.59
same,glycan array binding signal (z-score),[12],-0.827
same,glycan array binding signal (z-score),[13],-0.156
same,glycan array binding signal (z-score),[14],3.45
same,glycan array binding signal (z-score),[15],1.55
same,glycan array binding signal (z-score),Gal(a1-3)Gal,-0.029
same,glycan array binding signal (z-score),[16],-0.579
same,glycan array binding signal (z-score),Gal(b1-3)GalNAc,-0.212
same,glycan array binding signal (z-score),[17],3.41
same,glycan array binding signal (z-score),[18],-0.51
same,glycan array binding signal (z-score),[19],-0.125
same,glycan array binding signal (z-score),[20],-0.276
same,glycan array binding signal (z-score),[21],-0.519
same,glycan array binding signal (z-score),[22],-0.596
same,glycan array binding signal (z-score),[23],0.251
same,glycan array binding signal (z-score),Gal(b1-4)Glc,-0.548
same,glycan array binding signal (z-score),[24],-0.247
same,glycan array binding signal (z-score),[25],-0.557
same,glycan array binding signal (z-score),[26],0.775
